Details in all cases: mRNA level, 48 h; actives raise or lower the signal
Read-out in test [1]: Broad substrate specificity ATP-binding cassette transporter ABCG2 (Homo sapiens) (UniProt Q9UNQ0)
In words: LTEA_HepaRG_ABCG2: Life Technologies and Expression Analysis (LTEA) Assay for ABC Transporter (ABCG2) using HepaRG (AID 2283465). In short, it runs like this:
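Differentiated HepaRG cells were exposed for 48 h in serum-free induction medium to 8 half-log concentrations, top 100 uM, in 0.5% DMSO. ABCG2 mRNA was measured by qRT-PCR, normalized to ACTB, GAPDH and POLR2A, with bidirectional fitting versus DMSO.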

Read-out in test [2]: ATP-citrate lyase (ACLY), ACLY (gene 47)
In words: LTEA_HepaRG_ACLY: Life Technologies and Expression Analysis (LTEA) Assay for ATP-citrate lyase (ACLY) using HepaRG (AID 2283466). The procedure, abridged: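 Differentiated HepaRG cells exposed 48 h in serum-free induction medium to eight half-log concentrations up to 100 uM in 0.5% DMSO, duplicates. Transcript measured by Fluidigm TaqMan qRT-PCR, normalized to ACTB, GAPDH, POLR2A; bidirectional fit versus DMSO.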

Read-out in test [3]: Peroxisomal acyl-coenzyme A oxidase 1 (ACOX1) gene, ACOX1 (gene 51)
In words: LTEA_HepaRG_ACOX1: Life Technologies and Expression Analysis (LTEA) Assay for Peroxisomal acyl-coenzyme A oxidase 1 (ACOX1) gene using HepaRG (AID 2283467). In short, it runs like this:
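HepaRG cells, plated 48 h then switched to serum-free induction medium, were exposed in duplicate for 48 h to 8-point half-log concentrations up to 100 uM in 0.5% DMSO. ACOX1 mRNA was measured by qRT-PCR, normalized to ACTB/GAPDH/POLR2A, and fitted bidirectionally versus DMSO.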

Read-out in test [4]: Alkaline Phosphatase, Placental (ALPP) gene, ALPP (gene 250)
As to the kind of experiment: LTEA_HepaRG_ALPP: Life Technologies and Expression Analysis (LTEA) Assay for Alkaline Phosphatase, Placental (ALPP) gene using HepaRG (AID 2283468). In short, it runs like this:
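HepaRG cells plated 48 h, then exposed in duplicate for 48 h in serum-free induction medium to 8-point half-log series from 100 uM in 0.5% DMSO. ALPP mRNA by TaqMan qRT-PCR, normalized to ACTB/GAPDH/POLR2A; bidirectional fit versus DMSO.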

Read-out in test [5]: Bcl-2 (BAD) gene, BAD (gene 572)
In words: LTEA_HepaRG_BAD: Life Technologies and Expression Analysis (LTEA) Assay for Bcl-2 (BAD) gene using HepaRG (AID 2283469). In short, it runs like this:
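Differentiated HepaRG cells were exposed in duplicate in 0.5% DMSO for 48 h to eight-point half-log concentrations up to 100 uM. BAD mRNA was measured by Fluidigm TaqMan qRT-PCR, normalized to ACTB, GAPDH and POLR2A, and fitted bidirectionally against DMSO.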

Read-out in test [6]: Bcl-2 (BAX) gene, BAX (gene 581)
In words: LTEA_HepaRG_BAX: Life Technologies and Expression Analysis (LTEA) Assay for Bcl-2 (BAX) gene using HepaRG (AID 2283470). The procedure, abridged:
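HepaRG (human liver), 48 h exposure, duplicate wells. 8-pt curve, half-log from 100 uM, 0.5% DMSO. BAX transcript by TaqMan qRT-PCR; ACTB/GAPDH/POLR2A normalization; gain or loss vs DMSO baseline.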

Read-out in test [7]: adenosine kinase (ADK) gene, ADK (gene 132)
In words: LTEA_HepaRG_ADK: Life Technologies and Expression Analysis (LTEA) Assay for adenosine kinase (ADK) gene using HepaRG (AID 2283471). The procedure, abridged: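 HepaRG (human liver), 48 h chemical exposure, 8-pt half-log series, top 100 uM, 0.5% DMSO vehicle. Readout: ADK mRNA by qRT-PCR vs housekeeping genes; bidirectional curve fit relative to DMSO baseline.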

Read-out in test [8]: Alpha-fetoprotein (AFP) gene, AFP (gene 174)
In words: LTEA_HepaRG_AFP: Life Technologies and Expression Analysis (LTEA) Assay for Alpha-fetoprotein (AFP) gene using HepaRG (AID 2283472). The procedure, abridged:
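HepaRG, single lot; 48 h post-plating -> serum-free induction medium; cpd 8-pt, 100 uM top, half-log, 0.5% DMSO, duplicate, 48 h. RNA -> qRT-PCR AFP, norm ACTB/GAPDH/POLR2A. Bidirectional fit vs DMSO.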

Read-out in the next test: BCL2L11 (gene 10018)
As to the kind of experiment: LTEA_HepaRG_BCL2L11: Life Technologies and Expression Analysis (LTEA) Assay for Bcl-2 (BCL2L11) gene using HepaRG (AID 2283473). The procedure, abridged: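 Differentiated human HepaRG cells were exposed 48 h in serum-free induction medium to eight half-log concentrations up to 100 uM in 0.5% DMSO, in duplicate. BCL2L11 mRNA was quantified by TaqMan qRT-PCR, normalized to ACTB, GAPDH and POLR2A; induction or repression fitted versus DMSO.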

Read-out in test [9]: Apoptosis regulator Bcl-2 (Homo sapiens) (UniProt P10415)
In words: LTEA_HepaRG_BCL2: Life Technologies and Expression Analysis (LTEA) Assay for Bcl-2 gene using HepaRG (AID 2283475). The procedure, abridged: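 HepaRG, plated 48 h then switched to serum-free induction medium; dosed 48 h, 8 conc. (max 100 uM, half-log steps), duplicate, 0.5% DMSO. Lysis in RLT, RNA isolated, TaqMan qRT-PCR for BCL2; ACTB/GAPDH/POLR2A normalisation; bidirectional fit vs DMSO.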

Read-out in test [10]: Bcl-2 (BID) gene, BID (gene 637)
As to the kind of experiment: LTEA_HepaRG_BID: Life Technologies and Expression Analysis (LTEA) Assay for Bcl-2 (BID) gene using HepaRG (AID 2283476). The procedure, abridged:
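Transcript levels of BID, measured by qRT-PCR and normalized to three housekeeping genes, were fitted bidirectionally against DMSO controls. Cells were HepaRG, dosed 48 h at up to 100 uM.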

Read-out in another test: Caspase-3 (Homo sapiens) (UniProt P42574)
In words: LTEA_HepaRG_CASP3: Life Technologies and Expression Analysis (LTEA) Assay for cysteine-aspartic acid protease (CASP3) using HepaRG (AID 2283477). The procedure, abridged: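 Differentiated HepaRG cells, plated 48 h, were treated in duplicate in serum-free induction medium for 48 h with eight half-log concentrations up to 100 uM in 0.5% DMSO. CASP3 mRNA measured by qRT-PCR, normalized to ACTB, GAPDH, POLR2A.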

Read-out in test [11]: Cytochrome P450 (CYP24A1), CYP24A1 (gene 1591)
As to the kind of experiment: LTEA_HepaRG_CYP24A1: Life Technologies and Expression Analysis (LTEA) Assay for Cytochrome P450 (CYP24A1) using HepaRG (AID 2283478). The procedure, abridged: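 HepaRG cells plated 48 h, then exposed in duplicate in serum-free induction medium for 48 h to 8-point half-log series from 100 uM in 0.5% DMSO. CYP24A1 mRNA by Fluidigm qRT-PCR, normalized to ACTB, GAPDH, POLR2A; bidirectional fit versus DMSO.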

Read-out in test [12]: Cytochrome P450 (CYP1A2), CYP1A2 (gene 1544)
As to the kind of experiment: LTEA_HepaRG_CYP1A2: Life Technologies and Expression Analysis (LTEA) Assay for Cytochrome P450 (CYP1A2) using HepaRG (AID 2283479). In short, it runs like this:
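Differentiated human HepaRG cells in serum-free induction medium exposed 48 hours in duplicate to 8 half-log concentrations from 100 uM, 0.5% DMSO. CYP1A2 mRNA quantified by qRT-PCR, normalized to ACTB, GAPDH and POLR2A; bidirectional fitting versus DMSO.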

Read-out in test [13]: cysteine-aspartic acid protease (CASP8), CASP8 (gene 841)
As to the kind of experiment: LTEA_HepaRG_CASP8: Life Technologies and Expression Analysis (LTEA) Assay for cysteine-aspartic acid protease (CASP8) using HepaRG (AID 2283480). The procedure, abridged:
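Differentiated HepaRG cells in serum-free induction medium, 48 h exposure, eight-point half-log series from 100 uM in 0.5% DMSO, duplicates. CASP8 mRNA by qRT-PCR, normalized to ACTB, GAPDH, POLR2A; bidirectional fit versus DMSO.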

Read-out in test [14]: Cytochrome P450 (CYP2B6), CYP2B6 (gene 1555)
In words: LTEA_HepaRG_CYP2B6: Life Technologies and Expression Analysis (LTEA) Assay for Cytochrome P450 (CYP2B6) using HepaRG (AID 2283481). The procedure, abridged:
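Differentiated human HepaRG cells in serum-free induction medium, dosed in duplicate for 48 h over 8 half-log concentrations topping at 100 uM (0.5% DMSO). CYP2B6 mRNA measured by TaqMan qRT-PCR, normalized to ACTB, GAPDH, POLR2A; bidirectional fit versus DMSO.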

Read-out in test [15]: Cytochrome P450 2C19 (Homo sapiens) (UniProt P33261)
As to the kind of experiment: LTEA_HepaRG_CYP2C19: Life Technologies and Expression Analysis (LTEA) Assay for CYP2C19 using HepaRG (AID 2283482). In short, it runs like this:
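Differentiated HepaRG cells in serum-free induction medium exposed 48 h in duplicate, 8 concentrations from 100 uM by half-log steps in 0.5% DMSO. CYP2C19 mRNA measured by TaqMan qRT-PCR, normalized to ACTB, GAPDH, POLR2A. Bidirectional fit versus DMSO.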

Read-out in the next test: CYP2C8 (gene 1558)
In words: LTEA_HepaRG_CYP2C8: Life Technologies and Expression Analysis (LTEA) Assay for CYP2C8 using HepaRG (AID 2283483). The procedure, abridged:
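Differentiated HepaRG cells in serum-free induction medium exposed 48 h in duplicate to 8 half-log concentrations from 100 uM in 0.5% DMSO. CYP2C8 mRNA by qRT-PCR normalized to ACTB, GAPDH, POLR2A; bidirectional fit versus DMSO.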

Read-out in the next test: CYP2C9 (gene 1559)
In words: LTEA_HepaRG_CYP2C9: Life Technologies and Expression Analysis (LTEA) Assay for CYP2C9 using HepaRG (AID 2283484). The procedure, abridged:
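Differentiated human HepaRG cells in serum-free induction medium were exposed 48 h to chemicals in 8-point half-log series from 100 uM (0.5% DMSO), in duplicate. CYP2C9 mRNA was measured by qRT-PCR, normalized to ACTB/GAPDH/POLR2A, with bidirectional fitting versus DMSO.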

Read-out in test [16]: Apolipoprotein A-V (APOA5) gene, APOA5 (gene 116519)
As to the kind of experiment: LTEA_HepaRG_APOA5: Life Technologies and Expression Analysis (LTEA) Assay for Apolipoprotein A-V (APOA5) gene using HepaRG (AID 2283474). The procedure, abridged: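 Differentiated HepaRG cells in serum-free induction medium, exposed 48 h in duplicate to eight half-log concentrations topping at 100 uM (0.5% DMSO). APOA5 mRNA by Fluidigm TaqMan qRT-PCR, normalized to ACTB, GAPDH and POLR2A; bidirectional fit versus DMSO.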

Calls of active or inactive are those of the source. How the source made its calls: active means hit-call score of the fitted dose curve at least 0.9, where 1 is the maximum; inactive means score below 0.9.

Chain of Caspase-3 (Homo sapiens) (P42574 whole entry, looked up): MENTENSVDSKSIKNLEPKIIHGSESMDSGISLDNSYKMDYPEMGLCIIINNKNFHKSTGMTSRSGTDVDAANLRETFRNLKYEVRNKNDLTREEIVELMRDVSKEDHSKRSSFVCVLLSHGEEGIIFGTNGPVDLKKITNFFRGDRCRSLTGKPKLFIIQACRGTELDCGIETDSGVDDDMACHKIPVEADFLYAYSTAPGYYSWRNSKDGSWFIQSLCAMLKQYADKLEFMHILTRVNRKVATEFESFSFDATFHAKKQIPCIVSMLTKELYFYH
Chain of Cytochrome P450 2C19 (Homo sapiens) (P33261 whole entry, looked up): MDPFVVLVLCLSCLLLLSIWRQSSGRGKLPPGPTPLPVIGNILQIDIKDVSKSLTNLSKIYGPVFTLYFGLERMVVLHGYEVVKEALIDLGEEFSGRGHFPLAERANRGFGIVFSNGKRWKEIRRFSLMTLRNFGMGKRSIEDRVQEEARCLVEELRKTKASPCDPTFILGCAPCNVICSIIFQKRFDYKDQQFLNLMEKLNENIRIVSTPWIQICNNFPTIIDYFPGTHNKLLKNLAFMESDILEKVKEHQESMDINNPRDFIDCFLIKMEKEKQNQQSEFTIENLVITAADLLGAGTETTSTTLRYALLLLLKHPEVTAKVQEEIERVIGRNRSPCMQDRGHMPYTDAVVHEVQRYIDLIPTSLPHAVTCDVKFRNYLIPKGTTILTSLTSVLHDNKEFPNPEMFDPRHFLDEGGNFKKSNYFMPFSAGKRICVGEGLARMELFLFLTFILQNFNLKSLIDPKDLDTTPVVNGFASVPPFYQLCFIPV
Chain of Apoptosis regulator Bcl-2 (Homo sapiens) (P10415 whole entry, looked up): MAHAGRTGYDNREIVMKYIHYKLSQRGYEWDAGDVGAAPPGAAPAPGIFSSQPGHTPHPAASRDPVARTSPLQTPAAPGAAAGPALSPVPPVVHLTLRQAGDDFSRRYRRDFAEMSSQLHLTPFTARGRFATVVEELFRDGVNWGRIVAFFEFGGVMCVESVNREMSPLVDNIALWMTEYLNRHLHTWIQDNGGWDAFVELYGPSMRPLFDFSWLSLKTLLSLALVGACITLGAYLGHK
Chain of Broad substrate specificity ATP-binding cassette transporter ABCG2 (Homo sapiens) (Q9UNQ0 whole entry, looked up): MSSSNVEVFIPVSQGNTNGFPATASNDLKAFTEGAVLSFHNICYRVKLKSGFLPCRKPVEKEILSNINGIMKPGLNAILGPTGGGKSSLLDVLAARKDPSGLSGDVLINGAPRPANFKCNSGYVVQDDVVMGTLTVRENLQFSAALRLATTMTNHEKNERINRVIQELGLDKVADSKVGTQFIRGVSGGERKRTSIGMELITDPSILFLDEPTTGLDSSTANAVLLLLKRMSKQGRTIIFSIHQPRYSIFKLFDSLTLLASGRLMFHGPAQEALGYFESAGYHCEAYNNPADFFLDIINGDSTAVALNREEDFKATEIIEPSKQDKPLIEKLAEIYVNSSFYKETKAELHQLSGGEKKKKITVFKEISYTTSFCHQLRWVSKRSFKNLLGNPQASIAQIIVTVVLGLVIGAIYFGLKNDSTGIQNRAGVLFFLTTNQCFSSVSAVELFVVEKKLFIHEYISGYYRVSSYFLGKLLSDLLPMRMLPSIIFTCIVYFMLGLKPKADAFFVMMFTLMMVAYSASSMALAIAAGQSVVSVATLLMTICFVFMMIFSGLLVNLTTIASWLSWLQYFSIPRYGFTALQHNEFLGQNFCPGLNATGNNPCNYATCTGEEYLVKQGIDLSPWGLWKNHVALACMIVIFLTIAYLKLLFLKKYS

In the case of `CC(Oc1ccc(Cl)cc1Cl)C(=O)O` (stereo not given), the result in [1], in test [3], in [4], in [5], in [6] and in [7] was inactive. In addition, the compound was called inactive (in test [8]; with BCL2L11 (gene 10018); in [9]; in test [10]; with Caspase-3 (Homo sapiens); in test [11]). In addition, the result (in test [12]; in test [13]; in test [14]; in test [15]; with CYP2C8 (gene 1558); with CYP2C9 (gene 1559)) was inactive. The concentration at half-maximal activity (AC50) (in general, the midpoint of the concentration-response curve, whichever way the signal moves) in test [2] was 50 µM (active).

As to `CCCCNC(=O)OCC#CI`, the outcome (in test [2]; in [3]; in test [5]; in [6]; in [8]; in the test with BCL2L11 (gene 10018)) was inactive. In addition, the call (in test [9]; in test [10]; with Caspase-3 (Homo sapiens); in test [11]; in test [13]) was inactive. The half-maximal activity concentration (AC50) is 9.92 µM (active) in test [4]; 50 µM (active) in test [7]; 31.1 µM (active) in test [12]; 30.6 µM (active) in test [14]; 50 µM (active) in test [15]; 50 µM (active) in the test with CYP2C8 (gene 1558). For the same compound, the half-maximal activity concentration (AC50) with CYP2C9 (gene 1559) is 21.5 µM (active).

Turning to `C#CCOS(=O)OC1CCCCC1Oc1ccc(C(C)(C)C)cc1` (stereo not given), the AC50 in test [3] is 29.1 µM (active); in test [7], 30.1 µM (active); in test [8], 29.5 µM (active); in test [9], 81.7 µM (active); in test [10] it was 11.4 µM (active); with Caspase-3 (Homo sapiens), 29 µM (active). The concentration at half-maximal activity (AC50) in test [13] is 31.3 µM (active); in [14], 26.6 µM (active); in [15], 26.3 µM (active); with CYP2C8 (gene 1558), 29.9 µM (active); in the test with CYP2C9 (gene 1559) it was 25.6 µM (active). Also, the call (in [4]; in test [5]; in [6]; with BCL2L11 (gene 10018); in [16]; in test [11]) was inactive. In test [12], the outcome was inactive.

For the origin of these results see PubChem BioAssay (EPA / NIEHS).
